Source: ChEMBL document CHEMBL4513216, “Probing the Open Global Health Chemical Diversity Library for Multistage-Active Starting Points for Next-Generation Antimalarials” (ACS Infect Dis, 2020)
The campaign covered roughly 69,000 compounds. About 8,600 (12%) showed an effect of 50% or more. What follows is part of a selection rich in strong results, with near analogues and random picks from the rest.

test system: Plasmodium berghei; assay: Screen against P. berghei liver stage (PbLuc), transformed with Luciferase, at 10uM; format: functional, HepG2; conditions: tested at 10 uM

SMILES | INHIBITION [%]
CCc1cccc(N2CCC(NC(=O)c3ccco3)CC2)c1 | 91.4
O=C(CCc1nccs1)N1CCN(c2ccccn2)CC1 | 51.1
Nc1cccc(C2CN(C(=O)CN3CCOCC3)CCO2)n1 (configuration not stated) | 36
CN(C)S(=O)(=O)N1CCC2(CCCN(Cc3ccc(F)cc3)C2=O)C1 (configuration not stated) | 36.8
Cc1ccccc1CN1C[C@@H](C(=O)N2CCCCO2)C[C@H]2OCC[C@H]21 | 42.7
CC(C)c1noc(CN(Cc2cccnc2)C2CN3CCC2CC3)n1 (configuration not stated) | 77.5
CN(C)CC1CN(Cc2coc(-c3ccccc3Cl)n2)CCO1 (configuration not stated) | 25.3
CCN(CC)C(=O)CSc1nc2cc(C)nc-2c(O)n1CC | 42.4
O=C1NCCCN1Cc1nc(-c2ccc(N3CCCCC3)cc2)no1 | 26.4
O=C1COc2ccc(C(=O)NS(=O)(=O)c3cc(F)ccc3F)cc2N1 | 33.3
Cc1cc2c(=O)n3c(nc2s1)CCN(C(=O)c1ccnn1C(C)C)CC3 | 11.1
CC(=O)N1CCc2[nH]nc(C(=O)N3CC=CC3)c2C1 | 23.1
CCN(CC)C(CNC(=O)c1ccc(-n2cncn2)cc1)c1ccsc1 (configuration not stated) | -2.46
CC(=O)N1[C@@H](C(=O)NCC2CC2)C[C@@H]2CN(Cc3ccco3)C[C@@H]21 | 11.6
COc1ccc(C2CCN(S(=O)(=O)CCCC#N)CC2)cc1 | 59.1
Cn1nc(C2CCN(C(=O)c3cccs3)CC2)c2cccnc21 | 47.2
COCC(=O)N1CCC(c2csc(NC(C)=O)n2)CC1 | 17.1
O=C(CN1CCCC(Cn2cncn2)C1)NCCC1=CCCCC1 (configuration not stated) | 37.9
CCN(c1ccsc1C(=O)N1CCC(C)CC1)S(=O)(=O)c1ccccc1 | -8
CN(C)C(=O)CO[C@@H]1CC[C@H]2[C@H]1OCCN2c1ncccn1 | 20.1
Cc1cc(CNC(=O)Nc2cccc(COCCOC(C)C)c2)no1 | 29.5
CC(O)CN(Cc1cccc(C(N)=O)c1)c1ccccc1 (configuration not stated) | 28.9
Cc1nn(C)c(N2CCOCC2)c1CNC1CCc2ccccc21 (configuration not stated) | 7.08

SMILES | INHIBITION [%]
CNC(=O)COC(=O)c1cccc(-n2ccc(C(F)(F)F)n2)c1 | 40.6
Cn1ccc2c(C(=O)N3CCCC(c4nnc[nH]4)C3)cccc21 (configuration not stated) | -66.9
CCC(CC)C(=O)N1CCN(Cc2cc(-c3ccncc3)nn2C)CC1 | -8.12
c1ccc(-n2nnnc2CNCc2ccc3c(c2)OCCO3)cc1 | 34.9
CN(C)c1cncc(C2CCCN(c3cnccn3)C2)n1 (configuration not stated) | 17.77
CCCc1nc(N[C@H]2COC[C@@H]2N2CCCC2)c2cnn(C)c2n1 | 25.8
CC(C)NC(=O)[C@H]1CCS(=O)(=O)[C@@H]2CN(c3ncccn3)C[C@H]12 | 0.164
CCOc1ccc(C2CCCN2C(=O)NCCn2ccnc2)cc1 (configuration not stated) | 8.85
O=C1N(Cc2cccc(F)c2F)CCCC1(O)CNCc1ccccc1 (configuration not stated) | 40.4
c1cc(CN2CCO[C@H]3[C@H](OCC4CCCC4)CC[C@@H]32)ccn1 | 62.6
O=C1COC2(CCN(c3ccccn3)CC2)CN1Cc1ccccn1 | 16.6
O=C(NCCC(=O)N1CCCc2ccccc21)c1c(O)cc(F)cc1F | 73.9
CNc1ncc(CN(C)C(=O)c2cccc(-n3cccn3)c2)cn1 | 25.8
C=C(C)COc1cccc(C(=O)N2CCC(O)(c3ccccc3)CC2)c1 | 65.6
COCCN1CCN(Cc2ccncc2)[C@H]2CS(=O)(=O)C[C@H]21 | 63.5
O=C1CC(N(C(=O)c2ccc(F)c(C(F)(F)F)c2)C2CC2)C(=O)N1 (configuration not stated) | 0.914
CSc1ccccc1C(=O)N1C[C@@H]2CC[C@H]1CN(C(=O)N(C)C)C2 | 21.2
CNC(=O)CN1CC[C@H]2CN(C(=O)c3cccn3C)C[C@H]2C1 | 9.51
CN1CCN(C(=O)c2nc3c(o2)CN(C(=O)c2cccnc2)C3)CC1 | 50.1
Cc1cc(C(=O)N2CCCC(C)C2)ccc1NCc1nc(C(C)C)no1 (configuration not stated) | 18.2
Nc1nc(CN2CCCCC2Cn2cncn2)nc2ccccc12 (configuration not stated) | 32.9
CCc1ccc(NC(=O)C(C)Nc2cccc3c2OCCO3)cc1 (configuration not stated) | 21.3
O=C(c1ccoc1)N1Cc2cnn(CC3CC3)c2C(COCC2CC2)C1 (configuration not stated) | 22.6

SMILES | INHIBITION [%]
CN(CCOc1cccc(CNC(=O)C2CC2)c1)C1CCOCC1 | 29.2
O=C(c1ccccc1)N1CCC2(CC1)CNc1c(F)cccc12 | 60.3
Cc1cccc(C(=O)N2CCCN(Cc3cscn3)CC2)c1 | -33.7
CC(C)N1CCCC(C(=O)N2CCN(c3cccc(C(=O)O)c3)CC2)C1 (configuration not stated) | 21.2
O=C(NCC1OCCc2cn(CC3CCOCC3)nc21)c1ccsc1 (configuration not stated) | 49.3
Cc1nc(COC[C@]23COC[C@H]2CN(Cc2ccoc2)C3)cs1 | -14
CCCc1noc(CN2CCN(CCO)CC2)n1 | 9.015
COc1cccc(C(C)Nc2ncnc3c2NC(=O)CN3)c1 (configuration not stated) | 45.8
CC1Cc2ccccc2N1C(=O)Cn1nc(-c2cccs2)cc(N)c1=O (configuration not stated) | 18.3
Cc1noc(CN2CCN(C(=O)c3ccccn3)CC2)n1 | 37.3
CC(=O)N(Cc1noc(C2CC2)n1)C1CCN(Cc2ccccc2)C1 (configuration not stated) | -6.44
COc1ccc(CNC(=O)N(C)CC(C)(C)O)cc1OC | 46.6
Cc1nccc(CNC(=O)Nc2cc(C(F)(F)F)c[nH]c2=O)n1 | 8.38
O=C(Cc1cccc(F)c1)N1CCc2ncnc(NC3CC3)c2CC1 | 14
NC(=O)CC1CCN(C(=O)NCc2cccc(-n3cccn3)c2)CC1 | -0.378
CC1(C(N)=O)CCCN(c2cnccn2)C1 (configuration not stated) | 53.2
CCC(NC(=O)NCC(=O)Nc1ccc(F)cc1)c1ccncc1 (configuration not stated) | 58.3
COc1ccc(-c2ncccc2C(=O)N2C[C@@H]3CC[C@H]2C3)cn1 | 29.1
Fc1ccc(NCc2ccncc2)c(OC(F)F)c1 | 73.2
COCCN1CCN(Cc2cnc(C(C)C)nc2)CC1 | 53.2
CCN(CC)c1ccc(NC(=O)NCC2CCOC2)cn1 (configuration not stated) | -45.3
O=C(c1cc[nH]n1)N1CCc2onc(COc3cccnc3)c2C1 | 67.2
COc1ccc(C2SCC(=O)Nc3ccsc32)cc1OC (configuration not stated) | 3.68

SMILES | INHIBITION [%]
CCC(=O)Nc1c(C)nn(COc2cccc(F)c2)c1C | 26.7
O=C(CCCOCc1ccccc1)N1CCCC(n2cncn2)C1 (configuration not stated) | 21.6
Cc1cc(C(=O)N2CCc3nc(N4CCCC4)nc(C)c3CC2)c(C)o1 | 67.5
CCC(C(=O)NC(C)(C)C)n1ccc2ncccc2c1=O (configuration not stated) | 20.9
CCc1cc(=O)[nH]c(-c2ccc(NC(C)CN3CCOCC3)nc2)n1 (configuration not stated) | -33.9
CN(C)S(=O)(=O)N1C[C@H]2CC[C@@H](C1)N(Cc1ccc3[nH]ccc3c1)C2 | 31.6
CCCn1cc(C(=O)n2nc(C)cc2C)c(S(=O)(=O)N2CCSCC2)n1 | 0
CSc1ccc(-c2nc(CN3CCC(NC(C)=O)C3)c(C)o2)cc1 (configuration not stated) | 66.8
Cc1nn(C)c2nc(N3CCCCC3c3nccs3)sc12 (configuration not stated) | 28.7
CCS(=O)(=O)NC1CCCN(c2ccc(F)cc2C)C1=O (configuration not stated) | 5.29
Cc1nccc([C@@H]2C[C@@H]3CCN(Cc4c(C)noc4C)C[C@H]3O2)n1 | 67.2
CC(CCN1CCCC1=O)NCc1cnc(C2CCC2)s1 (configuration not stated) | 54.4
Cc1cc(F)c(S(=O)(=O)NCCCN2CCC(O)CC2)cc1F | -1.53
CCN(CC)CCn1ccnc1-c1cccc(O)c1 | -18.8
O=C(N1CCCC1)N1CCO[C@H]2[C@@H](OCc3cccnc3)CC[C@@H]21 | -26.5
O=C(c1coc(COc2cccc(F)c2)n1)N1CC[C@H](O)[C@@H](O)C1 | 6.8
Cc1cccc(CO[C@H]2CN(c3nnc(C)s3)[C@@H]3CCCO[C@H]23)n1 | 22.2
O=C(NC1CCCC1)N1C[C@H]2CN(c3ccncc3)C[C@@]2(C(=O)O)C1 | 28.7
CNc1ncccc1C(=O)N1CCN(Cc2ccc(C)cc2)C(=O)C1C (configuration not stated) | -11.5
CN(CCCN1CCCCCC1)C(=O)c1ccccc1NCC(=O)O | 14.9
c1cc(CN2CCCn3cnc(COCC4CC4)c3C2)co1 | 35.7
CCc1nc(CNc2ccc(F)cc2I)no1 | -58.5
CCOCc1ccc(NC(=O)N2CCOC3(CCC3)C2)cc1 | -1.32

SMILES | INHIBITION [%]
CNS(=O)(=O)CCCN1CCCCCC1c1ccc(C)o1 (configuration not stated) | 23.3
CC(C)(C)CN1CCCC12CCN(S(=O)(=O)c1ccccc1)C2 (configuration not stated) | 78.8
O=C([C@H]1COC[C@H]2CN(C3CCOCC3)C[C@H]21)N1CCCO1 | -1.83
COCCN1CCN(S(=O)(=O)C2CC2)Cc2ccc(C)nc21 | 0.804
CCN1C[C@@H]2[C@@H](OC)CCN(S(=O)(=O)c3cccnc3)[C@@H]2C1 | 26.4
CCCc1nc(N2CCCCC2)c2c(n1)c(C)nn2CC | 11.7
Cn1nnc2c1C(COCC1CC1)CN(Cc1ccoc1)C2 (configuration not stated) | 42.3
COCCN1CCOCC2(CCCN(Cc3ccc(C)o3)C2)C1 (configuration not stated) | 20.2
Cc1ccc(C(=O)NC2CCN(Cc3nc(C(C)C)no3)CC2)s1 | 13.8
CCc1nnc(CN(CC)C(=O)C(C)n2ccnc2C(C)C)o1 (configuration not stated) | 30.3
Cc1cc(C)cc(OCC(=O)NC2CCN(S(C)(=O)=O)CC2)c1 | 33
CCC1(C)Cc2ccccc2-c2nc(NCCO)nc(O)c21 (configuration not stated) | 20.9
O=C(CCn1c(=O)oc2ccccc21)NCC(O)c1ccc(Cl)cc1 (configuration not stated) | 18.2
CSCCC(=O)N1CCCC1c1ccsc1 (configuration not stated) | 1.81
CN(Cc1ccc([S+](C)[O-])cc1)c1cncc(Cl)n1 (configuration not stated) | 52.2
N[C@@H](Cc1c[nH]cn1)C(=O)N1CCC(Oc2ccc(Cl)cc2)CC1 | 43.9
Cc1csc(NC(=O)CN2CCc3c(nc(C4CC4)n3C)C2)n1 | 67.4
Cc1cc(C(=O)N2CCC3(CC2)C(=O)N(C)CCN3CC2CC2)c(C)o1 | 4.98
CNc1cc(-c2cccc(CN)c2)c2cc[nH]c2n1 | 5.91
Cc1ccc(CN2CCn3c(C(=O)N(C)C)cnc3C2)cc1 | 41.6
